Laboratory results reported in PubChem BioAssay (Tox21).
Records with an inconclusive call do not appear. Activity calls are given as the source filed them. The call rests on the fitted dose curve.

Legend:
[1] = target: Acetylcholinesterase (Homo sapiens) (UniProt P22303); test: Acetylcholinesterase (AChE) small molecule antagonists: colormetric cell-based qHTS assay (AID 1347395); further: nearly all actives have a fitted effect of over 30% in size
Method in brief: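 Neuroblastoma line SH-SY5Y supplied the enzyme; cells were preincubated with compound for 30 min at 37 C and 5% CO2. Acetylthiocholine with DTNB was then added for 90 min at 37 C, and thiocholine was measured by colour.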

[2] = target: Acetylcholinesterase (Homo sapiens) (UniProt P22303); test: Acetylcholinesterase (AChE) small molecule antagonists: enzyme-based qHTS assay (AID 1347397); conditions: Potency: AChE enzyme activity inhibition; outcome: AChE enzyme activity inhibition; further: nearly all actives have a fitted effect of over 55% in size; further: potency means the concentration at half of the fitted maximal effect
Method in brief: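 In this quantitative HTS, compounds from the Tox21 10K collection were preincubated 30 min at ambient temperature with recombinant human AChE dispensed at 50 mU/mL. Hydrolysis of acetylthiocholine was then followed for 10 min by DTNB colour development.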

[3] = target: Acetylcholinesterase (Homo sapiens) (UniProt P22303); test: Acetylcholinesterase (AChE) small molecule antagonists: fluorescence cell-based qHTS assay (AID 1347398); conditions: Potency: AChE activity; outcome: AChE activity; further: nearly all actives have a fitted effect of over 50% in size
Method in brief: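 Cells (SH-SY5Y) attached overnight, were dosed with compound or DMSO vehicle for 30 min at 37 C, and then incubated 40 min at room temperature with acetylthiocholine and Thiolite Green; green fluorescence indexed AChE activity.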

[4] = target: Acetylcholinesterase (Homo sapiens) (UniProt P22303); test: Acetylcholinesterase (AChE) small molecule antagonists: enzyme-based qHTS assay with human liver microsomes (AID 1347399); conditions: Potency: qHTS inhibition; outcome: qHTS inhibition; further: nearly all actives have a fitted effect of over 60% in size
Method in brief: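 Recombinant human AChE (50 mU/mL in the enzyme mix) and human liver microsomes (0.25 mg/mL final) were preincubated with compound and NADPH (0.25 mg/mL final) for 30 min at 37 C. Acetylthiocholine/DTNB was then added; thiocholine was read colorimetrically after 10 min at room temperature.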
On the % scale 0 is the no-effect control and ±100 the full control effect.

Acetylcholinesterase (Homo sapiens), sequence (P22303 whole entry, looked up): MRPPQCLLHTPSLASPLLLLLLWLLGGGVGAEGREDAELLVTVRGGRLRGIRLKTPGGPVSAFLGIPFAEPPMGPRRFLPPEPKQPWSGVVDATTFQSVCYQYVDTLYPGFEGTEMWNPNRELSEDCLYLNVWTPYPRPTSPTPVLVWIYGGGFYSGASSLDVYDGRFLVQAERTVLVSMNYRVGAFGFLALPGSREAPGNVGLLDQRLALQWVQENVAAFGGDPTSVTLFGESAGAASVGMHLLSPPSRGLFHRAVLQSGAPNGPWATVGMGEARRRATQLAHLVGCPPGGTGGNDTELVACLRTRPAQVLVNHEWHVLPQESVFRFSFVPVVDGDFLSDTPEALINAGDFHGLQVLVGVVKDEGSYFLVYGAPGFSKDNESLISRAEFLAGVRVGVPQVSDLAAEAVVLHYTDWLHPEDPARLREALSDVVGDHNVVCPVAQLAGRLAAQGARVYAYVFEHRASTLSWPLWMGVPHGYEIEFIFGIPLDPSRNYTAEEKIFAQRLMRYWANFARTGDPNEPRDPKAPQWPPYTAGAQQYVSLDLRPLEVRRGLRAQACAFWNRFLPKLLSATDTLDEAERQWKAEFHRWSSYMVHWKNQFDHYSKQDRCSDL

CCCCCCOC(=O)CCCCC
inactive: Potency [1] | Potency [2] | Potency [3]

C=CC(C)(CCC=C(C)C)OC(=O)CC (configuration not stated)
inactive: Potency [1] | Potency [2] | Potency [3]

N#CSCSc1nc2ccccc2s1
inactive: Potency [1] | Potency [2] | Potency [3] | Potency [4]

CCCCN1C(=O)[C@@H]([C@H](O)C2CCCCC2)NC(=O)C12CCN(Cc1ccc(Oc3ccc(C(=O)O)cc3)cc1)CC2
inactive: Potency [1] | Potency [2] | Potency [3] | Potency [4]

CC[N+](CC)(CC)Cc1ccccc1
inactive: Potency [1] | Potency [2] | Potency [3] | Potency [4]

CCCCCCCCCCCCOC(C)=O
inactive: Potency [1] | Potency [2] | Potency [3] | Potency [4]

Cc1ccc(CO)cc1
inactive: Potency [1] | Potency [2] | Potency [3] | Potency [4]

COc1ccc2nc(NC(=O)Nc3ccccc3)sc2c1
inactive: Potency [1] | Potency [2] | Potency [3] | Potency [4]

CO[C@@H]1COCC[C@@H]1N[C@@H]1CC[C@@](C(=O)N2CCc3ncc(C(F)(F)F)cc3C2)(C(C)C)C1
inactive: Potency [1] | Potency [2] | Potency [3] | Potency [4]

Clc1ccc(C(Cn2ccnc2)OCc2ccc(Sc3ccccc3)cc2)c(Cl)c1 (configuration not stated)
inactive: Potency [1] | Potency [2] | Potency [3] | Potency [4]

CNCCCC1c2ccccc2C=Cc2ccccc21
inactive: outcome [1] | outcome [2] | outcome [3] | outcome [4]

CC(O)COC(C)(C)C (configuration not stated)
inactive: Potency [1] | Potency [2] | Potency [3] | Potency [4]

COc1cccc(Br)c1
inactive: Potency [1] | Potency [2] | Potency [3] | Potency [4]

CC1(C)C(=O)N(Br)C(=O)N1Cl
inactive: Potency [1] | Potency [2] | Potency [3] | Potency [4]

CC[C@@]1(c2ccccc2)NC(=O)N(C)C1=O
inactive: Potency [1] | Potency [2] | Potency [3] | Potency [4]

CO[C@H]1C=CO[C@@]2(C)Oc3c(C)c(O)c4c(O)c(cc(O)c4c3C2=O)NC(=O)/C(C)=C\C=C/[C@H](C)[C@H](O)[C@@H](C)[C@@H](O)[C@@H](C)[C@H](OC(C)=O)[C@@H]1C
inactive: Potency [1] | Potency [2] | Potency [3] | Potency [4]

Cc1nc(-c2ccc3c(c2)CCN(CCC2CCC(NC(=O)/C=C/c4ccc(F)cc4)CC2)CC3)no1 (configuration not stated)
inactive: Potency [1] | Potency [2] | Potency [3] | Potency [4]

CCCOC(OCCC)OCCC
inactive: Potency [1] | Potency [2] | Potency [3] | Potency [4]

CCN(CC)C(=O)Nc1ccc(OCC(O)CNC(C)(C)C)c(C(C)=O)c1 (configuration not stated)
inactive: Potency [1] | Potency [2] | Potency [3] | Potency [4]

Oc1ccc(-c2ccc(O)cc2)cc1
inactive: Potency [1] | Potency [2] | Potency [3] | Potency [4]

CCOC(=O)C(C)(C)C
inactive: Potency [1] | Potency [2] | Potency [3] | Potency [4]

O=S1(=O)CCCC1
inactive: Potency [1] | Potency [2] | Potency [3] | Potency [4]

CCN(C(=O)N(CC)c1ccccc1)c1ccccc1
inactive: Potency [1] | Potency [2] | Potency [3] | Potency [4]

CCCCN(CCCC)C(C(N)=O)c1ccc(OC)cc1 (configuration not stated)
inactive: Potency [1] | Potency [2] | Potency [3] | Potency [4]

CCc1c(Br)c(Br)c(Br)c(Br)c1Br
inactive: Potency [1] | Potency [2] | Potency [3] | Potency [4]

O=C1CCCCO1
inactive: Potency [1] | Potency [2] | Potency [3] | Potency [4]

CC(C)(C)C(=O)Oc1ccc(S(=O)(=O)Nc2ccccc2C(=O)NCC(=O)O)cc1
inactive: Potency [1] | Potency [2] | Potency [3] | Potency [4]

CC1=CC[C@@]23C[C@@H]1C(C)(C)[C@@H]2CC[C@H]3C
inactive: Potency [1] | Potency [2] | Potency [3] | Potency [4]

Nc1cccc2c(N)cccc12
inactive: Potency [1] | Potency [2] | Potency [3] | Potency [4]

Cn1c(=O)c2c(ncn2CC(O)CO)n(C)c1=O (configuration not stated)
inactive: Potency [1] | Potency [2] | Potency [3] | Potency [4]

C/C=C/C(=O)Oc1c(CCCCCC(C)C)cc([N+](=O)[O-])cc1[N+](=O)[O-]
inactive: Potency [1] | Potency [3] | Potency [4]
active: Potency [2] 71 µM

CC(C)c1ccc2c(c1)CC[C@H]1[C@](C)(CN)CCC[C@]21C
inactive: Potency [1] | Potency [2] | Potency [3] | Potency [4]

Cc1ncc([N+](=O)[O-])n1CC(C)O (configuration not stated)
inactive: Potency [1] | Potency [2] | Potency [3] | Potency [4]

O=C(O)[C@@H]1CSCN1
inactive: Potency [1] | Potency [2] | Potency [3] | Potency [4]

CC1CCc2nccnc21 (configuration not stated)
inactive: Potency [1] | Potency [2] | Potency [3] | Potency [4]

C=Cc1ccc(C=C)cc1
inactive: Potency [1] | Potency [2] | Potency [3] | Potency [4]

CC(=O)OC1CCCCC1C(C)(C)C (configuration not stated)
inactive: Potency [1] | Potency [2] | Potency [3] | Potency [4]

O=C1C=CCCC1
inactive: Potency [1] | Potency [2] | Potency [3] | Potency [4]

BrC/C=C/CBr
inactive: activity, negative = inhibition [1] 1.18% [at 23.6 µM] | activity change, negative = inhibition [2] 2.59% [at 23.6 µM] | activity change, negative = inhibition [3] 7.15% [at 23.8 µM] | activity change, negative = inhibition [4] -2.1% [at 23.6 µM]

Cc1[nH]cnc1-c1ccc(Cl)cc1
inactive: Potency [1] | Potency [2] | Potency [3] | Potency [4]

O=C(Nc1cccc([N+](=O)[O-])c1)c1cc2ccccc2cc1O
inactive: Potency [1] | Potency [2] | Potency [3] | Potency [4]
